Laboratory results as given in PubChem BioAssay (NCATS).
Records with an inconclusive call do not appear. Activity calls are given as the source filed them. The call rests on the fitted dose curve; in most records, active means well fitted cell-killing curve with a large enough effect; inconclusive means small, poorly fitted or top-dose-only effect, or effect the other way; inactive means no such curve, though single readings can be large or run the other way.

Columns and labels:
[1] = Quantitative High-Throughput drug screen in 47 multiple myeloma cell lines against the NCATS MIPE library collection: MM1S_ATCC cell viability assay (AID 1918980); further: nearly all actives have a fitted effect of over 45% in size
Summary of the method: (§1)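 Cells were exposed to library compounds for 48 hours, after which ATP was measured by CellTiter-Glo. Signal was taken as median relative luminescence units.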

[2] = Quantitative High-Throughput drug screen in 47 multiple myeloma cell lines against the NCATS MIPE library collection: OPM1_PLB cell viability assay (AID 1918989); further: nearly all actives have a fitted effect of over 40% in size
Summary of the method: as §1

[3] = Quantitative High-Throughput drug screen in 47 multiple myeloma cell lines against the NCATS MIPE library collection: MM1R_ATCC cell viability assay (AID 1918981); further: nearly all actives have a fitted effect of over 35% in size
Summary of the method: as §1

[4] = Quantitative High-Throughput drug screen in 47 multiple myeloma cell lines against the NCATS MIPE library collection: KMS28PE_JCRB cell viability assay (AID 1918983); further: nearly all actives have a fitted effect of over 35% in size
Summary of the method: as §1

[5] = Quantitative High-Throughput drug screen in 47 multiple myeloma cell lines against the NCATS MIPE library collection: OCIMY7_PLB cell viability assay (AID 1918987); further: nearly all actives have a fitted effect of over 65% in size
Summary of the method: as §1

[6] = Quantitative High-Throughput drug screen in 47 multiple myeloma cell lines against the NCATS MIPE library collection: OCIMY5_PLB cell viability assay (AID 1918988); further: nearly all actives have a fitted effect of over 65% in size
Summary of the method: as §1

[7] = Quantitative High-Throughput drug screen in 47 multiple myeloma cell lines against the NCATS MIPE library collection: LP1_DSMZ cell viability assay (AID 1918982); further: nearly all actives have a fitted effect of over 35% in size
Summary of the method: as §1

[8] = Quantitative High-Throughput drug screen in 47 multiple myeloma cell lines against the NCATS MIPE library collection: KMS34_JCRB cell viability assay (AID 1918985); further: nearly all actives have a fitted effect of over 40% in size
Summary of the method: as §1

[9] = Quantitative High-Throughput drug screen in 47 multiple myeloma cell lines against the NCATS MIPE library collection: L363_DSMZ cell viability assay (AID 1918984); further: nearly all actives have a fitted effect of over 40% in size
Summary of the method: as §1
Potency means the concentration at half of the fitted maximal effect.

For `COCC(=O)NCC=Cc1ccc2ncnc(Nc3ccc(Oc4ccc(C)nc4)c(C)c3)c2c1`, the Potency [1] was 26.4 µM (active) and the Potency [2] was 18.7 µM (active).

In the case of `COc1cc(F)c(F)c(Nc2ccc(I)cc2F)c1NS(=O)(=O)C1(C[C@H](O)CO)CC1`, the Potency [1] is reported as 16.6 µM (active), the Potency [3] is reported as 10.5 µM (active) and the Potency [4] is reported as 5.26 µM (active). The Potency [5] was 16.6 µM (active) and the Potency [2] was 11.8 µM (active).

With `COc1ccc2c3n(c(=NC(=O)c4cccnc4)nc2c1OC)CCN3` the Potency [1] was 2.64 µM (active), the Potency [3] was 5.9 µM (active) and the Potency [4] was 5.9 µM (active). For the same molecule, the Potency [5] was 0.0743 µM (active), the Potency [6] was 3.72 µM (active) and the Potency [2] was 16.6 µM (active).

For `C[C@H](NC(=O)Cc1cc(F)cc(F)c1)C(=O)N[C@@H]1C(=O)N(C)c2ccccc2-c2ccccc21`, the Potency [1] was 9.35 µM (active), the Potency [7] was “inactive” and the Potency [4] was “inactive”. The Potency [6] was 16.6 µM (active).

In the case of `Fc1ccc(Cl)cc1-c1nc(Nc2ccncc2)c2nccnc2n1`, the Potency [1] is reported as “inactive”, the Potency [8] is reported as 1.32 µM (active) and the Potency [5] is reported as “inactive”. For the same molecule, the Potency [2] was 14.8 µM (active).

For `CCC(C)n1ncn(-c2ccc(N3CCN(c4ccc(OC[C@H]5CO[C@](Cn6cncn6)(c6ccc(Cl)cc6Cl)O5)cc4)CC3)cc2)c1=O` (stereo not given in full), the Potency [1] was “inactive”, the Potency [4] was 14.8 µM (active) and the Potency [5] was “inactive”. For the same molecule, the Potency [6] was 2.96 µM (active) and the Potency [2] was “inactive”.

In the case of `O=c1[nH]c(-c2ccc(C(F)(F)F)cc2)nc2c1CSCC2`, the Potency [1] is reported as 18.7 µM (active), the Potency [4] is reported as “inactive” and the Potency [9] is reported as “inactive”. The Potency [6] was 5.26 µM (active).

With `CNC[C@H](O)c1cccc(O)c1` the Potency [1] was “inactive”, the Potency [7] was “inactive” and the Potency [4] was “inactive”. The Potency [8] was “inactive”, the Potency [6] was 0.332 µM (active) and the Potency [2] was “inactive”.

In the case of `CN[C@@H](C)C(=O)N[C@H]1CCCC[C@H]2CC[C@@H](C(=O)N[C@@H](c3ccccc3)c3cn(CCCCc4ccc(CCCCn5cc([C@@H](NC(=O)[C@@H]6CC[C@@H]7CCCC[C@H](NC(=O)[C@H](C)NC)C(=O)N76)c6ccccc6)nn5)cc4)nn3)N2C1=O`, the Potency [1] is reported as 18.7 µM (active), the Potency [4] is reported as “inactive” and the Potency [8] is reported as “inactive”. For the same molecule, the Potency [5] was 0.001 µM (active), the Potency [6] was 16.6 µM (active) and the Potency [2] was 16.6 µM (active).

In the case of `CC[C@H](Nc1ncnc2nc[nH]c12)c1nc2cccc(F)c2c(=O)n1-c1ccccc1`, the Potency [1] is reported as 0.118 µM (active), the Potency [5] is reported as 4.69 µM (active) and the Potency [6] is reported as 20.9 µM (active). For the same molecule, the Potency [2] was 14.8 µM (active).

In the case of `Cc1cc(Nc2nc(N[C@@H](C)c3ncc(F)cn3)ncc2Cl)n[nH]1`, the Potency [1] is reported as 3.32 µM (active), the Potency [3] is reported as 26.4 µM (active) and the Potency [4] is reported as 20.9 µM (active). The Potency [6] was 7.43 µM (active) and the Potency [2] was 18.7 µM (active).

For `COc1cc2c(cc1OC)CN(CCc1ccc(NC(=O)c3cccc4c(=O)c5cccc(OC)c5[nH]c34)cc1)CC2`, the Potency [1] was 2.64 µM (active), the Potency [7] was “inactive” and the Potency [8] was “inactive”. The Potency [2] was 16.6 µM (active).

In the case of `O=C(Nc1nc2ccccc2n1CCN1CCOCC1)c1cccc([N+](=O)[O-])c1`, the Potency [1] is reported as 9.35 µM (active), the Potency [3] is reported as 18.7 µM (active) and the Potency [5] is reported as 1.87 µM (active). The Potency [6] was 5.9 µM (active).

In the case of `CN(C)c1ccc(C2Nc3ccc4ccccc4c3C3=C2C(=O)CC(C)(C)C3)cc1Br` (stereo not given), the Potency [1] is reported as “inactive”, the Potency [4] is reported as 23.5 µM (active) and the Potency [9] is reported as “inactive”. For the same molecule, the Potency [8] was “inactive”, the Potency [5] was 0.935 µM (active) and the Potency [6] was 23.5 µM (active).

In the case of `O=C(c1cc(Cc2n[nH]c(=O)c3ccccc23)ccc1F)N1CCN(C(=O)C2CC2)CC1`, the Potency [1] is reported as 23.5 µM (active), the Potency [8] is reported as “inactive” and the Potency [5] is reported as 2.64 µM (active). For the same molecule, the Potency [2] was “inactive”.

In the case of `COc1ccc(COc2cc3oc(=O)c4cc(C(C)O)ccc4c3cc2OC)cc1` (stereo not given), the Potency [1] is reported as 13.2 µM (active), the Potency [4] is reported as 23.5 µM (active) and the Potency [8] is reported as 18.7 µM (active). The Potency [6] was 20.9 µM (active) and the Potency [2] was 18.7 µM (active).

For `C1COC(NC(C2CC2)C2CC2)=N1`, the Potency [1] was “inactive”, the Potency [7] was “inactive” and the Potency [4] was “inactive”. For the same molecule, the Potency [6] was “inactive” and the Potency [2] was 16.6 µM (active).

In the case of `Cc1cc(-c2ccc(CC(=O)Nc3ccc(-c4cccnc4)cc3)cc2)ccn1`, the Potency [1] is reported as “inactive”, the Potency [3] is reported as “inactive” and the Potency [4] is reported as 13.2 µM (active). The Potency [5] was 23.5 µM (active), the Potency [6] was 16.6 µM (active) and the Potency [2] was 20.9 µM (active).

In the case of `CCCS(=O)(=O)Nc1ccc(F)c(C(=O)c2c[nH]c3ncc(-c4ccc(Cl)cc4)cc23)c1F`, the Potency [1] is reported as 7.43 µM (active), the Potency [7] is reported as 16.6 µM (active) and the Potency [5] is reported as 5.9 µM (active). The Potency [6] was 13.2 µM (active).

With `CCc1cc(Nc2nccc(-c3c(-c4ccc(OC)c(C(=O)Nc5c(F)cccc5F)c4)nc4ccccn34)n2)c(OC)cc1N1CCC(N2CCN(S(C)(=O)=O)CC2)CC1` the Potency [4] was 26.4 µM (active), the Potency [9] was 16.6 µM (active) and the Potency [2] was 14.8 µM (active).

In the case of `Cc1[nH]c(=O)c(C#N)cc1-c1ccc2nccn2c1`, the Potency [4] is reported as “inactive”, the Potency [5] is reported as “inactive” and the Potency [2] is reported as “inactive”.

In the case of `OC(CN1CCC(Cc2ccc(F)cc2)CC1)c1ccc(Cl)cc1` (stereo not given), the Potency [7] is reported as “inactive” and the Potency [2] is reported as “inactive”.

With `CS(=O)(=O)c1ccc(C(=O)Nc2ccc(Cl)c(-c3ccccn3)c2)c(Cl)c1` the Potency [3] was “inactive”, the Potency [7] was “inactive” and the Potency [4] was “inactive”. The Potency [8] was “inactive”, the Potency [5] was 14.8 µM (active) and the Potency [2] was 18.7 µM (active).

With `CNCc1ccc(-c2[nH]c3cc(F)cc4c3c2CCNC4=O)cc1` the Potency [3] was “inactive”, the Potency [7] was “inactive” and the Potency [4] was “inactive”. For the same molecule, the Potency [8] was “inactive”, the Potency [6] was “inactive” and the Potency [2] was “inactive”.

For `CCn1cc(C(=O)O)c(=O)c2cc(F)c(N3CCNC(C)C3)c(F)c21` (stereo not given), the Potency [3] was “inactive”, the Potency [7] was “inactive” and the Potency [4] was “inactive”. The Potency [8] was “inactive”, the Potency [6] was “inactive” and the Potency [2] was 11.8 µM (active).
